Data: PubChem BioAssay (NCI)
This is part of a sample that, as a whole, favours compounds with a hit. Of some 79,000 tested, about 15% had one in any assay. A number with no mark means an inactive call. Calls of active or inactive are those of the source. Rule as the data show it: active = growth inhibition above about 70%; inactive = the rest.

Tests used:
[1] = NCI Yeast Anticancer Drug Screen. Data for the rad50 strain (AID 155);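 also: 0% = growth of vehicle-only cultures of the same strain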; conditions: S. cerevisiae rad50 strain growth inhibition, hits give high values
Summary of the method: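 DNA repair mutant yeast, compound exposure, growth read-out; inhibition is taken relative to vehicle.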

[2] = NCI Yeast Anticancer Drug Screen. Data for the mec2-1 strain (AID 157); conditions: S. cerevisiae mec2-1 strain, hits give high values
Summary of the method: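 Using mec2-1 yeast: add compound, measure growth, express inhibition versus vehicle-treated cultures.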

[3] = NCI Yeast Anticancer Drug Screen. Data for the sgs1 mgt1 strain (AID 161);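 also: 0% = growth of cultures given vehicle only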; conditions: S. cerevisiae sgs1 mgt1 strain, hits give high values
Summary of the method: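 This yeast growth screen uses a strain with defined DNA-repair lesions; compound-treated growth is compared with vehicle-treated growth.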

[4] = NCI Yeast Anticancer Drug Screen. Data for the cln2 rad14 strain (AID 165);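 also: 0% = growth equal to vehicle treated cultures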; conditions: S. cerevisiae cln2 rad14 strain, hits give high values
Summary of the method: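 Yeast strain cln2 rad14, bearing defects in cell cycle control and DNA repair, serves as the test system; values reflect growth inhibition compared with vehicle.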

[5] = NCI Yeast Anticancer Drug Screen. Data for the bub3 strain (AID 167); conditions: S. cerevisiae bub3 mutant strain, hits give high values
Summary of the method: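 In this screen, a yeast mutant lacking normal mitotic checkpoint function is challenged with compound. Relative growth versus vehicle gives the inhibition value.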

[6] = NCI Yeast Anticancer Drug Screen. Data for the mlh1 rad18 strain (AID 175); conditions: S. cerevisiae mlh1 rad18 strain growth inhibition, hits give high values
Summary of the method: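 Steps: expose repair-defective yeast to compound; measure growth; express inhibition against vehicle-treated controls.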

[7] = at 5.0 µM (retest, dose inferred, filed as 0.5)
[8] = at 50.0 µM (retest, dose inferred, filed as 5.0)

SMILES | growth inhibition [1, 7] | growth inhibition [1, 8] | growth inhibition ([1]; at 50.0 µM) | growth inhibition [2, 7] | growth inhibition [2, 8] | growth inhibition ([2]; at 50.0 µM) | growth inhibition [3, 7] | growth inhibition [3, 8] | growth inhibition ([3]; at 50.0 µM) | growth inhibition [4, 7] | growth inhibition [4, 8] | growth inhibition ([4]; at 50.0 µM) | growth inhibition [5, 7] | growth inhibition [5, 8] | growth inhibition ([5]; at 50.0 µM) | growth inhibition [6, 7] | growth inhibition [6, 8] | growth inhibition ([6]; at 50.0 µM)
Cc1ccc(S(=O)(=O)OCC2OC(c3ccccc3)OC3C(CO)OC(c4ccccc4)OC23)cc1 (configuration not stated) | -1% | -6% | 16.7% | 0% | -5% | 50.5% | -3% | -6% | 11.3% | 4% | -10% | 16.2% | 0% | -5% | -0.65% | 0% | -6% | 60.5%
COc1cc(CNc2nc3ccccc3nc2-c2cccs2)cc(OC)c1OC | 5% | 12% | 10% | -13% | -22% | 0.65% | -1% | 20% | 19.6% | -12% | 9% | 60% | -12% | -8% | 30% | -17% | 17% | 55.3%
CCC[CH2][Sn]([CH2]CCC)([O]C(=O)c1cc(F)cc(F)c1)[O][Sn]([CH2]CCC)([CH2]CCC)[O]C(=O)c1cc(F)cc(F)c1 | 48% | 88% (active) | 83% (active) | 57% | 97% (active) | 88.7% (active) | 40% | 95% (active) | 89.7% (active) | 30% | 88% (active) | 85.8% (active) | 49% | 99% (active) | 89% (active) | 44% | 96% (active) | 87.7% (active)
OCCCC(Sc1ccccc1)c1ccccc1 (configuration not stated) | -1% | 25% | 46.4% | -18% | 13% | 78.5% (active) | -15% | 23% | 67.2% | -1% | -1% | 40.2% | -4% | 3% | -0.25% | 28% | 23% | 52.2%
C/C(=C\c1ccccc1Cl)c1ccccn1 | 2% | 67% | 86.2% (active) | 2% | 49% | 89.6% (active) | 6% | 71% (active) | 80.7% (active) | -7% | 7% | -44.5% | 33% | 98% (active) | 96.8% (active) | 10% | 27% | 83% (active)
COc1ccc(C2=Nc3cc(C)c(C)cc3NC(c3ccccc3)C2)cc1 (configuration not stated) | 11% | 11% | 43.2% | 7% | 7% | 69.8% | 21% | 21% | 66.9% | 1% | 1% | 9.5% | 35% | 35% | 74.7% (active) | 19% | 19% | 51%
COc1ccc2ccccc2c1/C=C/C(=O)c1ccccc1 | -3% | 34% | 54.6% | 7% | 43% | 19.4% | 11% | 47% | 42.4% | -19% | 40% | 56.2% | -8% | 58% | 46% | 1% | 72% (active) | 46.4%
CCN(CC)CCNc1ccc2ncn3c4c(OC)ccc(=O)c4c(O)c1c23 | 24% | 96% (active) | 25.4% | 9% | 65% | 19.9% | 3% | 54% | 22.6% | -1% | 29% | -1.95% | 9% | 19% | -13.1% | 9% | 83% (active) | 4.65%
CC1(C)[C@H]2CC[C@]1(C)[C@H](OC(=O)NNC(=O)O[C@@H]1C[C@@H]3CC[C@@]1(C)C3(C)C)C2 | 33% | 74% (active) | 11.3% | 37% | 59% | 22.4% | 26% | 35% | 53% | 30% | 38% | 47.4% | 35% | 51% | 67.2% | 38% | 68% | -16%
CC1(C)OC(C(COC(=O)c2ccc([N+](=O)[O-])cc2)OS(=O)(=O)c2ccc([N+](=O)[O-])cc2)C(C(SCc2ccccc2)SCc2ccccc2)O1 (configuration not stated) | 12% | 97% (active) | 43.6% | 1% | 99% (active) | 33.5% | 4% | 98% (active) | 46.6% | -9% | 92% (active) | 7.75% | -2% | 99% (active) | 15.3% | 8% | 98% (active) | 67%
CCCC(C)(O)C(C)CC (configuration not stated) | 2% | 5% | 19.1% | 0% | -1% | 9.3% | -1% | 0% | -0.85% | -3% | -8% | -6.9% | -3% | 8% | 2.45% | -2% | 0% | 7.7%
Cc1c(NC(=O)CCl)c(=O)oc2c(C)c3occc(=O)c3cc12 | 59% | 97% (active) | 96.8% (active) | 16% | 93% (active) | 83.8% (active) | 7% | 89% (active) | 90.8% (active) | 10% | 85% (active) | 29.3% | 10% | 91% (active) | 79.2% (active) | 13% | 94% (active) | 92% (active)
CCN1C(/C=C/c2ccc(O)c3ncccc23)CCC2CC(C)CCC21 (configuration not stated) | 20% | 94% (active) | 95.3% (active) | 12% | 97% (active) | 95.5% (active) | 62% | 96% (active) | 95.5% (active) | 10% | 90% (active) | 88.9% (active) | 30% | 94% (active) | 94% (active) | 41% | 94% (active) | 94.3% (active)
O=C1c2scc(-c3ccccc3)c2-n2cccc21 | -6% | 96% (active) | 78.5% (active) | -10% | 95% (active) | 90.1% (active) | 2% | 87% (active) | 82.5% (active) | 10% | 81% (active) | 80.8% (active) | -16% | 94% (active) | 79% (active) | -16% | 94% (active) | 88.2% (active)
Clc1ccc2ccc3cccnc3c2n1 | 9% | 95% (active) | -38.5% | 7% | 97% (active) | -9.5% | 0% | 86% (active) | -13.2% | -4% | 92% (active) | 7.9% | -7% | 98% (active) | 20.4% | 3% | 94% (active) | -25.1%
COc1ccc(SC2=C(N(C)C)C(=O)c3ccccc3C2=O)cc1 | 2% | 85% (active) | 88.2% (active) | -19% | 79% (active) | 19.8% | 2% | 92% (active) | 63.2% | 54% | 79% (active) | 22.8% | -10% | -46% | 60% | 11% | 88% (active) | 84.5% (active)
CC(C)CCCCCCCCCCCCC(=O)NCC(=O)NC1C(O)C(O)C(Nc2ncnc3nc[nH]c23)OC1C(O)CO (configuration not stated) | 25% | 53% | 34.5% | 26% | 46% | 25.9% | 7% | 43% | 52.2% | 5% | -14% | 47.9% | 18% | 63% | 52.4% | 44% | 63% | 53.9%
O=C(O)c1ccc(NCc2c(O)ccc3ccccc23)cc1 | 5% | 26% | 4% | 9% | 29% | 17.4% | 11% | 15% | 45.2% | -3% | 15% | -13.9% | 4% | 28% | 48.1% | 9% | 26% | 19.1%
O=C(Nc1ccc(NC(=O)Nc2cc(C(=O)Nc3ccc(C4=NCCN4)cc3)ccc2C(=O)Nc2ccc(C3=NCCN3)cc2)cc1)Nc1cc(C(=O)Nc2ccc(C3=NCCN3)cc2)ccc1C(=O)Nc1ccc(C2=NCCN2)cc1 | 7% | -4% | 95.5% (active) | 0% | -6% | 94.5% (active) | 2% | -3% | 95.9% (active) | -1% | 1% | 95% (active) | 2% | 16% | 97% (active) | 7% | -2% | 96.5% (active)
